Test results taken from PubChem BioAssay AID1159580 (chemical genetic matrix, 2015).
Several values for one entry are separate records, joined by “and”; a condition that tells them apart may be missing. Identical values can stand only once. Among all 5,500 compounds or so, about 2,000 (36%) were called active. Inconclusive results (about 18%) are left out. No stated cut-off is given here; in the data, active means normalized growth mostly below about 0.91 (no sharp cut-off); inconclusive means no clear call, values can overlap the other calls; inactive means mostly above about 0.92. This is one part of the list.

Experiment: chemical genetic growth profiling, strain panel (AID 1159580);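 further: tested at 20 µM; growth read once vehicle control cultures reached saturation at 30 °C; 1 = growth at the plate median or of vehicle wells; lower values mean less growth of the strain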
Conditions: S. cerevisiae deletion strains, growth OD

Measured: normalized growth

CCN(CC)CCNC(=O)c1cc(S(C)(=O)=O)ccc1OC
inactive: locus YAL013W, strain DEP1, hits give low values 1 | locus YAL021C, strain ccr4, hits give low values 0.979 | locus YAL026C, strain drs2, hits give low values 0.976 | locus YAL030W, strain snc1, hits give low values 0.955 | locus YAL040C, strain CLN3, hits give low values 1.05 | locus YBL061C, strain skt5, hits give low values 0.967 | locus YBR009C, strain hhf1, hits give low values 0.989 | locus YBR021W, strain FUR4, hits give low values 1.02 | locus YBR023C, strain chs3, hits give low values 0.968 | locus YBR171W, strain sec66, hits give low values 0.955 | locus YBR229C, strain ROT2, hits give low values 1.01 | locus YBR231C, strain swc5, hits give low values 0.974 | locus YBR279W, strain paf1, hits give low values 0.969 | locus YCL011C, strain gbp2, hits give low values 0.945 | locus YCL016C, strain dcc1, hits give low values 0.971 | locus YCL029C, strain bik1, hits give low values 1.01 | locus YCL061C, strain MRC1 (second series), hits give low values 0.991 | locus YCL061C, strain MRC1, hits give low values 0.982 | locus YCL069W, strain vba3, hits give low values 0.984 | locus YCR088W, strain abp1, hits give low values 0.967 | locus YDL005C, strain med2, hits give low values 0.972 | locus YDL035C, strain GPR1, hits give low values 1.02 | locus YDL040C, strain nat1, hits give low values 0.976 | locus YDL074C, strain BRE1, hits give low values 1 | locus YDL101C, strain DUN1, hits give low values 1.01 | locus YDL134C, strain PPH21, hits give low values 1.02 | locus YDL185W, strain tfp1, hits give low values 1.01 | locus YDL192W, strain arf1, hits give low values 1.01 | locus YDR001C, strain nth1, hits give low values 0.953 | locus YDR069C, strain doa4, hits give low values 0.974 | locus YDR101C, strain arx1, hits give low values 0.991 | locus YDR137W, strain rgp1, hits give low values 0.959 | locus YDR150W, strain NUM1, hits give low values 1.01 and 0.998 | locus YDR159W, strain sac3, hits give low values 0.978 | locus YDR162C, strain NBP2, hits give low values 1.02 | locus YDR195W, strain ref2 0.965 | locus YDR297W, strain sur2, hits give low values 0.967 | locus YDR318W, strain mcm21, hits give low values 1.02 | locus YDR334W, strain swr1, hits give low values 0.937 | locus YDR335W, strain msn5, hits give low values 0.966 | locus YDR363W, strain ESC2, hits give low values 0.973 | locus YDR388W, hits give low values 1.02 | locus YDR392W, strain spt3, hits give low values 0.902 | locus YDR502C, strain sam2, hits give low values 1.01 | locus YEL003W, strain gim4, hits give low values 0.979 | locus YEL037C, strain rad23, hits give low values 0.971 | locus YEL061C, strain CIN8 (second series), hits give low values 0.964 | locus YEL061C, strain CIN8, hits give low values 1.01 | locus YER002W, strain NOP16, hits give low values 1.01 | locus YER015W, strain faa2, hits give low values 0.976 | locus YER016W, strain bim1, hits give low values 0.988 | locus YER110C, hits give low values 1.01 | locus YER111C, strain swi4, hits give low values 0.966 | locus YER155C, strain BEM2 (second series), hits give low values 0.978 | locus YER155C, strain BEM2, hits give low values 1.01 | locus YER167W, strain BCK2, hits give low values 1.02 | locus YFR010W, strain ubp6, hits give low values 0.953 | locus YGL078C, strain dbp3, hits give low values 1.01 | locus YGL086W, strain mad1, hits give low values 1 | locus YGL167C, strain pmr1, hits give low values 0.97 | locus YGL173C, strain kem1, hits give low values 0.965 | locus YGL227W, strain vid30, hits give low values 0.97 | locus YGL240W, strain doc1, hits give low values 0.972 | locus YGL248W, strain PDE1, hits give low values 1 | locus YGL253W, strain hxk2, hits give low values 0.987 | locus YGR078C, strain PAC10, hits give low values 0.998 | locus YGR135W, strain pre9, hits give low values 1.03 | locus YGR229C, strain SMI1, hits give low values 0.96 | locus YGR252W, strain gcn5, hits give low values 0.996 | locus YHR013C, strain ard1, hits give low values 0.95 | locus YHR027C, strain rpn1, hits give low values 0.952 | locus YHR030C, strain SLT2, hits give low values 1.01 and 0.98 | locus YHR079C, strain IRE1 (second series), hits give low values 1.01 | locus YHR079C, strain IRE1, hits give low values 0.998 | locus YHR094C, strain hxt1, hits give low values 1.01 | locus YHR129C, strain ARP1, hits give low values 1.01 | locus YHR142W, strain chs7, hits give low values 0.928 | locus YHR200W, strain rpn10, hits give low values 1.01 | locus YIL066C, strain RNR3, hits give low values 1.02 | locus YIL073C, strain SPO22, hits give low values 1.1 | locus YIL125W, strain kgd1, hits give low values 1.02 | locus YIR030C, strain dcg1, hits give low values 1.01 | locus YJL092W, strain hpr5, hits give low values 0.979 | locus YJL095W, strain BCK1 (second series), hits give low values 0.972 | locus YJL095W, strain BCK1, hits give low values 0.997 and 0.978 | locus YJL115W, strain asf1, hits give low values 0.954 | locus YJL129C, strain trk1, hits give low values 0.986 | locus YJL134W, strain LCB3, hits give low values 1.01 | locus YJL154C, strain vps35, hits give low values 0.95 | locus YJL164C, strain tpk1, hits give low values 0.981 | locus YJL166W, strain qcr8, hits give low values 0.931 | locus YJL168C, strain set2, hits give low values 1.01 | locus YJL187C, strain SWE1 (second series), hits give low values 0.999 | locus YJL187C, strain SWE1, hits give low values 0.974 | locus YJR043C, strain POL32, hits give low values 1.01
